Source: PubChem BioAssay
Active and inactive are the calls of the source.

Key:
[1] = optical density shifts of acrAB sulA E. coli – strain DRC41, OD650, 48 h, E. coli filamentation inducer project, primary screen (AID 1152); details: higher = more signal, called active from +8 up or from −8 down;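 note: E. coli MC1000 strain DRC41 lacking acrAB efflux pump and sulA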
[2] = probe aLefty1 binding on compound microarray – biochemical, small-molecule microarray, 635/667 nm fluorescence, primary screen (AID 1153); details: higher = more signal;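 note: score merges spot fluorescence with signal-to-noise ratio from the scanned slide images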
[3] = plasmodial surface anion channel blockers, osmotic lysis – cell-based, P. falciparum Indochina, OD700, 1 h, primary screen (AID 1154); details: P. falciparum Indochina infected RBC osmotic lysis, higher = more signal, called active from +8 up or from −8 down
[4] = plasmodial surface anion channel blockers, osmotic lysis – cell-based, P. falciparum Indochina, OD700, 2 h, primary screen (AID 1155);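 note: lysis reports solute entry through the parasite surface anion channel PSAC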; details: P. falciparum Indochina infected erythrocytes, higher = more signal, called active from +8 up or from −8 down
[5] = changes in parasitized red cell lysis, either direction – P. falciparum Indochina, OD700, 3 h, PSAC antagonist project, primary screen (AID 1156); details: P. falciparum-infected erythrocytes, osmotic lysis, higher = more signal, called active from +8 up or from −8 down
[6] = plasmodial surface anion channel blockers, osmotic lysis – cell-based, P. falciparum Indochina, OD700, 18 h, primary screen (AID 1157); details: P. falciparum Indochina infected erythrocytes, osmotic lysis OD700, 18 h; higher = more signal, called active from +8 up or from −8 down
[7] = S6 kinase pathway phospho-S6 level changes – cell-based, A549, cytoblot, luminescence, serum-stimulated, primary screen (AID 1158); details: 5 h, higher = more signal;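 note: serum-stimulated A549 lung adenocarcinoma cells; signal is phosphorylated S6 detected by cytoblot immunostaining with HRP secondary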
[8] = target: NADPH oxidase 2 (Homo sapiens) (UniProt P04839); assay: compounds shifting NOX2 Amplex Red fluorescence – cell-based, HEK293-NOX2, PMA-stimulated, NOX inhibitor project, primary screen (AID 1159); details: 45 min, higher = more signal, called active from +8 up or from −8 down; note: test concentration not given here
[9] = target: NADPH oxidase 4 (Homo sapiens) (UniProt Q9NPH5); assay: compounds shifting NOX4 Amplex Red fluorescence – cell-based, HEK293-NOX4, tetracycline-induced, NOX inhibitor project, primary screen (AID 1160); details: HEK293-NOX4, Amplex Red H2O2 fluorescence, 45 min; higher = more signal, called active from +8 up or from −8 down
[10] = target: NADPH oxidase 5 (Homo sapiens) (UniProt Q96PH1); assay: compounds shifting NOX5 Amplex Red fluorescence – cell-based, HEK293-NOX5, NOX inhibitor project, primary screen (AID 1161); details: HEK293-NOX5, ionomycin, 45 min, higher = more signal
[11] = compound effects on lung adenocarcinoma cell viability – A549, calcein-AM fluorescence, 48 h, basal, profiling panel (AID 1162); details: higher = more signal; note: test concentration not given here
[12] = compound effects on differentiated 3T3-L1 adipocyte viability – cell-based, 3T3-L1 adipocytes, calcein-AM fluorescence, 48 h, basal, profiling panel (AID 1163); details: 3T3-L1 adipocytes viability, higher = more signal; note: test concentration not given here
[13] = compound effects on hepatocellular carcinoma cell viability – HepG2, calcein-AM fluorescence, 48 h, basal, profiling panel (AID 1164); details: higher = more signal; note: test concentration not given here
[14] = compound effects on multiple myeloma cell viability – MM1S, calcein-AM fluorescence, 48 h, basal, profiling panel (AID 1165); details: higher = more signal;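 note: viability of MM1S multiple myeloma cells under basal unstimulated conditions; test concentration not given here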
[15] = calcein-AM signal in unstimulated myeloma cells – cell-based, calcein-AM fluorescence, 48 h, PK04 Diversity Set, profiling panel (AID 1166); details: RPMI8226 myeloma viability, higher = more signal;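 note: cells grown under basal conditions without added stimulus; test concentration not given here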
[16] = JC-1 mitochondrial signal, unstimulated HepG2 cells – cell-based, JC-1 fluorescence, 24 h, 100 nL compound, profiling panel (AID 1167); details: HepG2 mitochondrial potential, higher = more signal; note: test concentration not given here
[17] = JC-1 mitochondrial signal, unstimulated adipocytes – cell-based, JC-1 fluorescence, 3T3-L1 adipocytes, 24 h, 100 nL compound, profiling panel (AID 1168); details: JC-1 mitochondrial fluorescence, higher = more signal, called active from +8 up or from −8 down; note: test concentration not given here
[18] = JC-1 mitochondrial signal, unstimulated myeloma cells – cell-based, JC-1 fluorescence, RPMI8226, 24 h, 100 nL compound, profiling panel (AID 1169); details: JC-1 mitochondrial potential fluorescence, higher = more signal; note: test concentration not given here
[19] = JC-1 mitochondrial signal, unstimulated MM1S myeloma – cell-based, JC-1 fluorescence, 24 h, 100 nL compound, profiling panel (AID 1170); details: MM1S mitochondrial potential, higher = more signal; note: test concentration not given here
[20] = resazurin metabolic signal in A549 cells – cell-based, resazurin fluorescence, 24 h, PK04 Diversity Set, profiling panel (AID 1171); details: A549 viability, higher = more signal, called active from +8 up or from −8 down; note: test concentration not given here

Chain of NADPH oxidase 2 (Homo sapiens) (P04839 whole entry, looked up): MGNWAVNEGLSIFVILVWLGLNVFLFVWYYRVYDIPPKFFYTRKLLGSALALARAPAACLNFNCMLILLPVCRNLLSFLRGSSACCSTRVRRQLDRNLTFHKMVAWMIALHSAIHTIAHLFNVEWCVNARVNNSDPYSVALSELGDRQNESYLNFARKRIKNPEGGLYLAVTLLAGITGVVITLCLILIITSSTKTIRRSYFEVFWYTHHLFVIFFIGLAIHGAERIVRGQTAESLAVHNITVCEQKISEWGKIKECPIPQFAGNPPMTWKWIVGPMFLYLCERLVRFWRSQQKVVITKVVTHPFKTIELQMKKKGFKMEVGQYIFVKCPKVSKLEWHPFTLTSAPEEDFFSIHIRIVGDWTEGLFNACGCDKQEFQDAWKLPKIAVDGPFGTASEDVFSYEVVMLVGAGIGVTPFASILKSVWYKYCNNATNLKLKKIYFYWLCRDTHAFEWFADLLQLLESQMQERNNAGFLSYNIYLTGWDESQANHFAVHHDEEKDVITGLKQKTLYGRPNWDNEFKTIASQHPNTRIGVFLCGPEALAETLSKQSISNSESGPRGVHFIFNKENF
Chain of NADPH oxidase 4 (Homo sapiens) (Q9NPH5 whole entry, looked up): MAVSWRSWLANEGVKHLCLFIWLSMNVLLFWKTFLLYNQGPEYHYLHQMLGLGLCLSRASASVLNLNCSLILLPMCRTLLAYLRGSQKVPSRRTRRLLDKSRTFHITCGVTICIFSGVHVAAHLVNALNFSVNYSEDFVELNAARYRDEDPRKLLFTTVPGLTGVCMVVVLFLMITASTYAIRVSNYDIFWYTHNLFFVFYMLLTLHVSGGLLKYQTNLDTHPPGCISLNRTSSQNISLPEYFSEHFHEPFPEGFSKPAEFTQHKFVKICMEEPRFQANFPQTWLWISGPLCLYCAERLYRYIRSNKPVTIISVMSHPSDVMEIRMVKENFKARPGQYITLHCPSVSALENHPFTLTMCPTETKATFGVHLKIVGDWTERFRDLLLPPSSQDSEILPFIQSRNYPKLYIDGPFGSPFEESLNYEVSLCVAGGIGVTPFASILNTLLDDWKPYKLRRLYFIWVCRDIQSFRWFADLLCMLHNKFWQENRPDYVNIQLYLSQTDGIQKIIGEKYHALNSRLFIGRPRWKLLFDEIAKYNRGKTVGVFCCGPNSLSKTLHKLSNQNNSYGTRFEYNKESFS
Chain of NADPH oxidase 5 (Homo sapiens) (Q96PH1 whole entry, looked up): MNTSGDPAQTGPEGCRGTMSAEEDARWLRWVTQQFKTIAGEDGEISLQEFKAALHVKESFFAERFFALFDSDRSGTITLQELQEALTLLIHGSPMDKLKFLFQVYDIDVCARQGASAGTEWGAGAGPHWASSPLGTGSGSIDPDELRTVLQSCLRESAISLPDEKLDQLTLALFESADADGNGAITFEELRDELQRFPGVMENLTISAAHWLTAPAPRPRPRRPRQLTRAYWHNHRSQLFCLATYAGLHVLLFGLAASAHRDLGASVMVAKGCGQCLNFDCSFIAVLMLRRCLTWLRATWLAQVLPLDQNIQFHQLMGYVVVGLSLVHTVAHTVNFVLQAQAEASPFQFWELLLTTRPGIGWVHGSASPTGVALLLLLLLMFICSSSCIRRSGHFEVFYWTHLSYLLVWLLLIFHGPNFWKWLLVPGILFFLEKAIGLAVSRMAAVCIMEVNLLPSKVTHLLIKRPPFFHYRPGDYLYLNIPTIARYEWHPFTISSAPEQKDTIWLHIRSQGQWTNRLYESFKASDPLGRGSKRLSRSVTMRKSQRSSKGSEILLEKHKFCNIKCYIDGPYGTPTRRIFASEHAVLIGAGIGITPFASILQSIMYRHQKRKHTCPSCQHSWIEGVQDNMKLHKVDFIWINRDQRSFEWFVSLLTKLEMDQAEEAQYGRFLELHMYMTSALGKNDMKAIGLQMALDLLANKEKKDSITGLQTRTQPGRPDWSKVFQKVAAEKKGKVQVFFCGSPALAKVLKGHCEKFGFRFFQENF

Row | SMILES | z-score [1] | composite z-score [2] | z-score [3] | z-score [4] | z-score [5] | z-score [6] | z-score [7] | z-score [8] | z-score [9] | z-score [10] | z-score [11] | z-score [12] | z-score [13] | z-score [14] | z-score [15] | z-score [16] | z-score [17] | z-score [18] | z-score [19] | z-score [20]
1 | [N-]=[N+]=NCc1ccccc1[C@@H]1OC(c2ccc(OCCCO)cc2)=N[C@]1(Cc1ccccc1N=[N+]=[N-])C(N)=O | -0.386 (inactive) | 0.636 | 20.5 (active) | 2.68 (inactive) | 1.5 (inactive) | 0.54 (inactive) | -0.0826 | -1.07 (inactive) | -0.527 (inactive) | 0.12 | -0.533 | 0.306 | 0.0804 | -1.01 | -2.22 | -1.5 | -1.92 (inactive) | -0.918 | -0.0745 | -0.139 (inactive)
2 | CC(C)N1C(=O)c2ccccc2[C@](C)(C(=O)NCCCN(C)C)[C@@H]1c1ccc(CO)cc1 | 0.0259 (inactive) | 0.0201 | 2.5 (inactive) | 0.347 (inactive) | 0.766 (inactive) | 0.4 (inactive) | 0.564 | 0.288 (inactive) | 0.893 (inactive) | 1.15 | 0.415 | 0.302 | 0.446 | -0.0937 | -0.384 | 0.861 | -0.253 (inactive) | -0.13 | 0.413 | 0.565 (inactive)
3 | COCCn1c(C(=O)N(C)C)cc2c1C[C@H]1CN(C(=O)c3ccccc3)[C@@](Cc3ccc(F)cc3)(C(=O)OC)[C@@H]21 | 0.118 (inactive) | 0.211 | 0.666 (inactive) | -0.34 (inactive) | -0.0451 (inactive) | 0.397 (inactive) | -0.17 | 0.395 (inactive) | 0.211 (inactive) | -1.69 | 0.428 | -0.687 | 0.684 | -0.259 | -0.362 | 0.938 | -0.499 (inactive) | 0.172 | -0.929 | -0.774 (inactive)
4 | O=S(=O)(NCCCO)c1ccc(Br)cc1 | 0.949 (inactive) | 0.103 | 0.168 (inactive) | -0.852 (inactive) | -1.21 (inactive) | -1.71 (inactive) | 0.679 | -1.2 (inactive) | -0.0431 (inactive) | 0.102 | 0.819 | -0.307 | 0.492 | 0.704 | 1.24 | 0.76 | 0.371 (inactive) | 0.514 | -0.722 | -0.285 (inactive)
5 | [N-]=[N+]=NCc1ccccc1C[C@]1(C(N)=O)N=C(c2ccc(OCCCO)cc2)O[C@H]1c1ccccc1N=[N+]=[N-] | 0.125 (inactive) | 0.588 | 34.1 (active) | 32.7 (active) | 2.52 (inactive) | 3.39 (inactive) | -0.59 | -3.15 (inactive) | -0.457 (inactive) | -2.02 | -0.169 | 0.0873 | -0.153 | -2.05 | -1.55 | -0.727 | -1.38 (inactive) | -1.04 | -0.649 | -0.38 (inactive)
6 | Cc1ccc(S[C@]2(C(=O)NCCCN(C)C)CC(=O)N(Cc3ccccc3)[C@@H]2c2ccc(CO)cc2)cc1 | 0.239 (inactive) | 0.136 | 2.24 (inactive) | 0.077 (inactive) | 1.5 (inactive) | 0.013 (inactive) | 0.161 | -3.38 (inactive) | 0.6 (inactive) | 1.89 | 0.931 | -0.084 | -0.569 | -0.569 | -1.12 | 0.816 | -0.946 (inactive) | -0.718 | 0.706 | 0.516 (inactive)
7 | O=C1C2C=CC(C(O)C3CC=CCC3)N(n3cnnc3)C2C(=O)N1Cc1ccccc1 (stereo not given) | -1.37 (inactive) | 0.0455 | 1.36 (inactive) | 0.585 (inactive) | 0.576 (inactive) | 0.388 (inactive) | -0.792 | -0.621 (inactive) | -1.61 (inactive) | -1.34 | -0.563 | -0.801 | 0.253 | -0.379 | -0.255 | -0.937 | -0.132 (inactive) | 0.46 | -0.109 | -0.62 (inactive)
8 | CC(=O)NCCCC[C@@H]1NC(=O)[C@@H]2C[C@H](C(=O)NCc3ccc(F)cc3)[C@H](c3ccc(O)cc3)N2C1=O | 0.921 (inactive) | -0.0601 | 1.63 (inactive) | 0.549 (inactive) | -1.64 (inactive) | 0.277 (inactive) | -0.0125 | 0.647 (inactive) | 0.059 (inactive) | 1.37 | -0.484 | 0.347 | -0.797 | -1.18 | -0.556 | 1.28 | 0.58 (inactive) | 0.0286 | 0.28 | 0.361 (inactive)
9 | [N-]=[N+]=NCc1ccccc1C[C@@]1(C(=O)NCc2ccccc2)N=C(c2ccc(OCCCO)cc2)O[C@@H]1c1ccccc1CN=[N+]=[N-] | 0.561 (inactive) | 0.7 | 26.1 (active) | 15.3 (active) | 1.58 (inactive) | 1.87 (inactive) | -0.633 | -1.03 (inactive) | -0.17 (inactive) | -0.353 | -0.293 | -0.0193 | 0.236 | -0.645 | -1.13 | 0.0212 | -0.835 (inactive) | -0.66 | -1.32 | 1.01 (inactive)
